In test [1] the target is Retinoic acid receptor RXR-alpha (Homo sapiens) (UniProt P19793). Nature of the test: OT_NURR1_NURR1RXRa_0480: Odyssey Thera (OT) 8-hour HEK293T Protein Complementation Assay for Nurr1/retinoid X receptor (RXR) (AID 2283385). Put shortly: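 HEK293T cells expressing Nurr1 and RXRα fused to reporter fragments were dosed with compound for 8 hours. Complex formation was read as fluorescence intensity and analysed as gain of signal against DMSO as baseline.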

Test [2] has as its target Peroxisome proliferator-activated receptor gamma (Homo sapiens) (UniProt P37231). Nature of the test: OT_PPARg_PPARgSRC1_0480: Odyssey Thera (OT) 8-hour Protein-Complementation Assay for Peroxisome Proliferator-activated Receptor Gamma / SRC-1 Co-activator (AID 2283387).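 Also: nuclear to cytoplasmic split Venus YFP fluorescence ratio reporting PPARg SRC-1 interaction.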 Put shortly: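 Protein-fragment complementation of split Venus YFP reports PPARg/SRC-1 interaction in HEK293T (transfected 48 h before treatment), exposed 8 h. Readout: N/C fluorescence ratio at 488 nm from imaging, Draq5 for segmentation, positive fit relative to DMSO.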

Test [3] has the same target. Nature of the test: OT_PPARg_PPARgSRC1_1440: Odyssey Thera (OT) 24-hour Protein-Complementation Assay for Peroxisome Proliferator-activated Receptor Gamma/ SRC-1 Co-activator (AID 2283388).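 Also: nuclear to cytoplasmic ratio of reconstituted Venus YFP fluorescence in fixed imaged cells.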 Put shortly:
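Protein-fragment complementation between PPARg and coactivator SRC-1 was measured by fluorescence imaging in transiently transfected HEK293T cells after 24 h treatment. Signal was quantified as N/C ratio in the 488 nm channel, with DMSO as negative control.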

Test [4] in a line: CEETOX_H295R_OHPREG: CeeTox H295R High-throughput Steroidogenesis Assay for OH-Pregnenolone (OHPREG) (AID 2283434; active = hit-call score of the fitted dose curve at least 0.9, where 1 is the maximum; inactive = score below 0.9). To be noted: actives raise or lower the signal. The essentials: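 H295R cells pre-stimulated 48 h with 10 uM forskolin, then exposed 48 h to chemical in 0.1% DMSO. 17alpha-hydroxypregnenolone in medium quantified by MTBE extraction and HPLC-MS/MS; bidirectional fit versus DMSO, viability checked by MTT.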

Test [5] is described as follows: CEETOX_H295R_OHPROG: CeeTox H295R High-throughput Steroidogenesis Assay for OH-Progesterone (OHPROG) (AID 2283435; active = hit-call score of the fitted dose curve at least 0.9, where 1 is the maximum; inactive = score below 0.9). To be noted: actives raise or lower the signal. Put shortly:
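H295R human adrenal cells were prestimulated 48 h with 10 uM forskolin, then exposed 48 h to test chemical (0.1% DMSO final). 17alpha-hydroxyprogesterone in medium was measured by HPLC-MS/MS after MTBE extraction; bidirectional fitting vs DMSO.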

Test [6] is described as follows: CEETOX_H295R_11DCORT: CeeTox H295R High-throughput Steroidogenesis Assay for 11-Deoxycortisol (11DCORT) (AID 2283432; active = hit-call score of the fitted dose curve at least 0.9, where 1 is the maximum; inactive = score below 0.9;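 as to AC50: 11-deoxycortisol secreted into the medium measured by LC-MS/MS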). The following applies: actives raise or lower the signal. Put shortly: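 Human adrenal H295R cells were prestimulated with 10 uM forskolin for 48 h, then exposed to test chemical (0.1% DMSO final) for 48 h. Medium 11-deoxycortisol was quantified by MTBE extraction and HPLC-MS/MS; bidirectional fitting relative to DMSO.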

Test [7] can be described thus: CEETOX_H295R_CORTIC: CeeTox H295R High-throughput Steroidogenesis Assay for Corticosterone (CORTIC) (AID 2283437; active = hit-call score of the fitted dose curve at least 0.9, where 1 is the maximum; inactive = score below 0.9;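 also: corticosterone secreted into medium quantified by mass spectrometry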). The following applies: actives raise or lower the signal. Put shortly: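 H295R adrenal cells prestimulated 48 hours with 10 uM forskolin, then exposed 48 hours to chemical in 0.1% DMSO. Corticosterone in medium measured by HPLC-MS/MS after MTBE extraction; MTT viability in the same wells; bidirectional fit versus DMSO.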

A short description of test [8]: CEETOX_H295R_CORTISOL: CeeTox H295R High-throughput Steroidogenesis Assay for Cortisol (AID 2283438; active = hit-call score of the fitted dose curve at least 0.9, where 1 is the maximum; inactive = score below 0.9;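 also: cortisol secreted into medium quantified by LC-MS/MS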). To be noted: actives raise or lower the signal. The essentials: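 H295R human adrenal cells were prestimulated 48 h with 10 uM forskolin, then exposed 48 h to test chemical (0.1% DMSO final). Medium cortisol was quantified by HPLC-MS/MS after MTBE extraction; bidirectional fitting relative to DMSO baseline.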

Test [9] in a line: CEETOX_H295R_ANDR: CeeTox H295R High-throughput Steroidogenesis Assay for Androstenedione (ANDR) (AID 2283436; active = hit-call score of the fitted dose curve at least 0.9, where 1 is the maximum; inactive = score below 0.9). To be noted: actives raise or lower the signal. The essentials: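 H295R cells, following OECD 456 with minor changes, exposed to chemicals for 48 h. Androstenedione in the medium was quantified by HPLC-MS/MS after MTBE extraction. Fitting was bidirectional versus DMSO; chemicals were diluted until MTT viability was ≥70%.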

Test [10] has as its target Retinoic acid receptor RXR-alpha (Homo sapiens) (UniProt P19793). As to the kind of experiment: OT_NURR1_NURR1RXRa_1440: Odyssey Thera (OT) 24-hour HEK293T Protein Complementation Assay for Nurr1/retinoid X receptor (RXR) (AID 2283386). The essentials:
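HEK293T cells were dosed with compound and read 24 h later by fluorescence intensity in a protein-fragment complementation format, where Nurr1–RXRα interaction reconstitutes a split reporter. Activity was fitted as gain of signal relative to DMSO baseline.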

Records with an inconclusive call do not appear. The source made the active and inactive calls. The calls were made as follows, unless noted: active = hit-call score of the fitted dose curve at least 0.9, where 1 is the maximum; inconclusive = response in the unintended direction; inactive = score below 0.9.

Chain of Peroxisome proliferator-activated receptor gamma (Homo sapiens) (P37231 whole entry, looked up, the tested form may be a part): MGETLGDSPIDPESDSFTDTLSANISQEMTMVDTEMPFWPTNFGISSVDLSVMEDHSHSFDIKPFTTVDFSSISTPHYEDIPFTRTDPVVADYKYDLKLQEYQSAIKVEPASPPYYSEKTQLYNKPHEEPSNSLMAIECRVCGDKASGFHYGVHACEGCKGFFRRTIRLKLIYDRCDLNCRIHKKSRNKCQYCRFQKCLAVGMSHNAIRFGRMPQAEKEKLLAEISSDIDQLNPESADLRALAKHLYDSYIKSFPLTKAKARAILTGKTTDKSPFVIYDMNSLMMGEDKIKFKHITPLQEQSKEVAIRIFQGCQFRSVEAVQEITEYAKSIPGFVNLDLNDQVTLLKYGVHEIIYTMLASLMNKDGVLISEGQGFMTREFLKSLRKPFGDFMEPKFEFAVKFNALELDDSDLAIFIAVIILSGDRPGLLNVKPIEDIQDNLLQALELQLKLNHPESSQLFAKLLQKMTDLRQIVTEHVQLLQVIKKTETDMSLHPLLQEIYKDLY
Chain of Retinoic acid receptor RXR-alpha (Homo sapiens) (P19793 whole entry, looked up, the tested form may be a part): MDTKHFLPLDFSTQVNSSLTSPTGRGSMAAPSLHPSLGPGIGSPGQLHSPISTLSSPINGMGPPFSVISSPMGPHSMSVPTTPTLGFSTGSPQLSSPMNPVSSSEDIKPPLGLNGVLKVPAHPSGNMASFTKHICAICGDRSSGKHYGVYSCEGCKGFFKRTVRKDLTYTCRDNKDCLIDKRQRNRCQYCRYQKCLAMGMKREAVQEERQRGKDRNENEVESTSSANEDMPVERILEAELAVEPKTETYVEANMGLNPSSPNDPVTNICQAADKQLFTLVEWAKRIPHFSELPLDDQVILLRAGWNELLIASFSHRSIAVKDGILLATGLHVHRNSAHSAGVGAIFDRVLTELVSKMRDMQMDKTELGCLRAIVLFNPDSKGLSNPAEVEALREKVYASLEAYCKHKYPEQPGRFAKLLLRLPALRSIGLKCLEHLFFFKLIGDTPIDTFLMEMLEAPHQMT

Regarding `CC(=O)[C@H]1CC[C@H]2[C@@H]3CCC4=CC(=O)CC[C@]4(C)[C@H]3CC[C@]12C`, the molecule was classed as inactive in test [1], in test [2], in [3] and in [5]. In addition, the AC50 in [4] was 7.97 µM (active).
Turning to `c1ccc(Nc2ccccc2)cc1`, the concentration at half-maximal activity (AC50) in [1] is 50 µM (active). Also, the outcome in test [2], in [3], in [4] and in [5] was inactive.
In the case of `CC(C)(C)[C@@H](O)[C@@H](Cc1ccc(Cl)cc1)n1cncn1`, the molecule was classed as inactive in test [1], in [2], in test [3], in test [6], in test [4] and in test [5]. In addition, the result in test [7] was inactive. Further, in test [8], the AC50 was 5 µM (active).
`COC(=O)c1ccc(I)cc1S(=O)(=O)NC(=O)Nc1nc(C)nc(OC)n1`: the molecule was called inactive in test [2] and in test [3].
`CC1(C)C(C=C(Cl)Cl)C1C(=O)OCc1cccc(Oc2ccccc2)c1` (stereo not drawn): the result in test [1], in [4], in [9], in [7] and in [8] was inactive. The AC50 is 11.3 µM (active) in test [6] and 11.1 µM (active) in test [5].
As to `CCCCCOC(=O)COc1cc(N2C(=O)C3=C(CCCC3)C2=O)c(F)cc1Cl`, the call in test [1], in [2], in test [3], in [6], in [4] and in test [5] was inactive. Moreover, the result in test [7] and in test [8] was inactive.
Take `CCCCC(CC)CN1C(=O)C2C3C=CC(C3)C2C1=O` (stereo not drawn): the call in test [1], in test [2], in [3], in [6], in [4] and in [5] was inactive. The molecule was classed as inactive in [7] and in [8].
As for `CC(C)CCCCCCc1ccc(O)cc1`, the call in test [2] and in test [3] was inactive.
For `COc1c(Cl)ccc(Cl)c1C(=O)O`, the result in test [2] and in test [3] was inactive.
As to `CCOC(=O)C(C)Oc1ccc(Oc2cnc3cc(Cl)ccc3n2)cc1` (stereo not drawn), the result in [1], in [2], in test [3], in [6], in [4] and in [5] was inactive. The result in [7] and in test [8] was inactive.
As to `C#CCOC(=O)[C@@H](C)Oc1ccc(Oc2ncc(Cl)cc2F)cc1`, the molecule was called inactive in test [1], in test [2], in test [3], in test [4], in [7] and in test [8]. The values for the AC50 in test [6] and in test [5] were 9.92 µM (active) and 9.84 µM (active), respectively.
Consider `CC(=O)S[C@@H]1CC2=CC(=O)CC[C@]2(C)[C@H]2CC[C@@]3(C)[C@@H](CC[C@@]34CCC(=O)O4)[C@H]12`, for which the result in [1], in test [2], in test [3], in test [5] and in test [7] was inactive. Moreover, the AC50 in test [6] was 1.76 µM (active); in [4], 0.805 µM (active); in test [9], 1.63 µM (active); in test [8], 1.83 µM (active).
With `CCNc1nc(N)nc(Cl)n1`, the result in [1], in [4] and in [5] was inactive.
Turning to `CCSC(=O)N(CC(C)C)CC(C)C`, the outcome in test [10], in [2] and in test [3] was inactive.
For `CCCCOCCOCCOCc1cc2c(cc1CCC)OCO2`, the result in [1], in test [2], in test [3], in test [5] and in test [9] was inactive. For the same molecule, the AC50 in [4] is 5 µM (active).
Consider `C#C[C@]1(O)CC[C@H]2[C@@H]3CCC4=CC(=O)CC[C@@H]4[C@H]3CC[C@@]21CC`, for which the outcome in test [1], in test [2], in test [3], in test [6], in test [5] and in test [7] was inactive. In addition, the results for the AC50 in test [4] and in test [8] were 2.42 µM (active) and 2.4 µM (active), respectively.
With `OB(O)O`, the result in test [10], in test [2] and in [3] was inactive.
As for `Oc1ccc(C(c2ccc(O)cc2)C(Cl)(Cl)Cl)cc1`, the molecule was classed as inactive in test [2], in [3] and in test [7]. Besides, the AC50 in [6] is 2.85 µM (active); in test [4], 0.299 µM (active); in test [5] it was 10 µM (active); in test [8], 0.399 µM (active).
With `CCCOC(=O)c1ccc(C(=O)OCCC)nc1`, the molecule was classed as inactive in test [2] and in [3].
Take `c1ccc2[nH]c(-c3cscn3)nc2c1`: the result in test [2], in test [3], in [6], in test [4], in [5] and in test [9] was inactive. Besides, the call in test [7] and in test [8] was inactive.
`CCOC(=O)c1ccc(O)cc1`: the molecule was called inactive in test [1], in test [4], in [7] and in test [8]. Besides, the figures for the AC50 in test [6] and in test [5] were 85.1 µM (active) and 31 µM (active), respectively.
With `CCCCOC(=O)[C@@H](C)Oc1ccc(Oc2ccc(C(F)(F)F)cn2)cc1`, the outcome in test [1], in test [2], in test [3], in test [6], in test [4] and in test [5] was inactive. Also, the call in test [7] and in test [8] was inactive.
Regarding `S=C([S-])NCCNC(=S)[S-].[Mn+2]`, the outcome in [1], in [2], in test [3], in test [6], in test [4] and in test [5] was inactive. The call in test [7] and in [8] was inactive.
On to `N[C@@H](Cc1cc(I)c(Oc2ccc(O)c(I)c2)c(I)c1)C(=O)O`, for which the outcome in test [2] and in test [3] was inactive.
On to `O=C(O)C1(C(=O)Nc2ccc(Cl)cc2Cl)CC1`, for which the molecule was classed as inactive in test [2] and in test [3].

The values above are taken from PubChem BioAssay (EPA / NIEHS).
